Hits are enriched below; roughly 4.6% of the tested compounds scored in any of these assays.
USP10 inh: human USP10 deubiquitinase inhibition; purified USP10, Ub-rhodamine fluorescence, 60 min; inhibition, % at 20 µM; 47,000 compounds, 1.1% hits; AID 1645856
Target sequence (Q14694 whole entry, looked up): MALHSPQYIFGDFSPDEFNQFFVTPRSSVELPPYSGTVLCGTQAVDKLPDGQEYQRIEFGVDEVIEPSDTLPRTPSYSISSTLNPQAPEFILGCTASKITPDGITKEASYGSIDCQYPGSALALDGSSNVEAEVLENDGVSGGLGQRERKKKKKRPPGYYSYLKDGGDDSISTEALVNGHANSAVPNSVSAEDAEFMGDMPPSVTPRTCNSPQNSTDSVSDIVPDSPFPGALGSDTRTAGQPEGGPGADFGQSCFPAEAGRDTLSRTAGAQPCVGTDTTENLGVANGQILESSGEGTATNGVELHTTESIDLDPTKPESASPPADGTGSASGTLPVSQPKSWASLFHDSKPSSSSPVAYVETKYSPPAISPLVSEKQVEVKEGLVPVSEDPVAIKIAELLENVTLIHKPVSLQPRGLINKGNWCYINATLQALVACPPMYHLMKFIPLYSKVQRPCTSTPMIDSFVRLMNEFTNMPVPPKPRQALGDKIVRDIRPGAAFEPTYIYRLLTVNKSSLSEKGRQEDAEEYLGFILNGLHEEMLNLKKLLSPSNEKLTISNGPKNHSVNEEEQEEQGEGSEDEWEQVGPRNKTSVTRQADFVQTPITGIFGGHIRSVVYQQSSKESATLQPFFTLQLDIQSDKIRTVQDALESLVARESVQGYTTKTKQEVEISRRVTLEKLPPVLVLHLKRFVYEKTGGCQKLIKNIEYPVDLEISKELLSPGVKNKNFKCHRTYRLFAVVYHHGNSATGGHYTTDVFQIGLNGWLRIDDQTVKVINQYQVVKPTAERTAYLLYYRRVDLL
UCHL1 block: human UCHL1 deubiquitinase inhibition. purified UCHL1, Ub-rhodamine cleavage fluorescence. inhibition, % at 20 µM. 47,000 compounds, 0.2% hits
USP7 block: inhibitors of human USP7 deubiquitinase; purified USP7, Ub-rhodamine cleavage fluorescence; 47,000 compounds, 0.3% hits; inhibition, % at 20 µM
USP8 inh: human USP8 deubiquitinase inhibition; P40818; purified USP8, Ub-rhodamine cleavage fluorescence, 30 min; inhibition, % at 20 µM; 47,000 compounds, 4.2% hits
Starred values were filed as active, the others as inactive. No stated cut-off is given here; in the data, active means inhibition above about 30%; inactive means the rest.

SMILES	USP10 inh	UCHL1 block	USP7 block	USP8 inh
COc1ccc(C(=O)N2CCC(c3nc4c(nnn4Cc4cc(C)ccc4C)c(=O)[nH]3)CC2)cc1	15.0	8.4	-69.6	6.5
CC1Cc2ccccc2N1C(=O)COC(=O)c1ccc2ccccc2n1 (configuration not stated)	0.2	-0.2	-4.8	-3.5
O=C1CC(C(=O)Nc2ccccc2F)n2nc(-c3ccccc3)cc2N1 (configuration not stated)	15.6	2.1	6.3	38.8*
O=C1CCCC[C@]2(CN(Cc3ccccc3OC3CCCC3)C[C@H]2c2ccccn2)N1	1.0	2.5	-7.2	-12.5
O=c1[nH]c(=O)c2c(-c3ccc(-c4ccccc4)cc3)ccnc2[nH]1	-3.6	-7.1	11.2	75.9*
Cc1ccc(S(=O)(=O)N2C(=O)CCC2C(=O)N2CCC(C)CC2)cc1C (configuration not stated)	-2.3	-4.2	-13.7	-10.2
CN1CC(=O)N(C2CCCNC2)Cc2c(NC3Cc4ccccc4C3)ncnc21 (configuration not stated)	0.2	3.1	5.0	67.9*
COc1ccc(OC)c(NC(=O)CN2c3ccccc3S(=O)(=O)c3ccccc32)c1	1.4	2.4	4.6	1.9
CCC(Sc1cccc(NC(=O)c2ccc(F)cc2)c1)C(=O)Nc1cc(C(=O)O)ccc1C (configuration not stated)	3.5	3.2	-1.7	-78.8
O=S(=O)(Nc1cc(-c2ccncc2)no1)c1ccc(F)c(F)c1	1.5	-2.0	-1.1	-47.2
Cc1cc(Nc2ccc(C)c(F)c2)c2ccccc2n1	-0.5	5.0	2.7	9.0
Cc1cccc(N2C(=O)/C(=C\c3ccc(N4CCOCC4)s3)c3ccccc3C2=O)c1	-7.4	0.9	1.4	41.0*
Cc1nc(-c2cccc(N3CC(C(=O)NC4CCCC4)CC3=O)c2)no1 (configuration not stated)	-1.5	0.6	-0.9	2.9
O=C(COC(=O)c1n[nH]c2ccccc12)Nc1ccc2c(c1)CCC2	11.4	0.9	11.9	30.3*
N#Cc1c(-c2ccccc2Cl)c2c([nH]c1=O)-c1ccccc1CC2	14.6	6.0	4.3	47.5*
O=C(Nc1ccc2c(c1)OCO2)c1cnc(N2CCOCC2)nc1	0.0	1.9	0.2	81.0*
Cc1ccc(Cl)cc1-n1ncc2c1ncn1nc(C3CCCCC3)nc21	-0.8	4.8	-14.1	70.0*
O=C(Cn1ccc2ccn(Cc3ccccc3)c2c1=O)Nc1cccc(F)c1	9.2	-0.5	6.3	31.8*
COc1ccc(CCN2CC(C(=O)Nc3ccc4c(c3)OCO4)CC2=O)cc1OC (configuration not stated)	-1.7	5.3	8.3	16.6
Cn1cc(S(=O)(=O)N2C[C@H]3CC[C@@H](Oc4cccnc4)[C@H]3C2)cn1	-1.3	0.0	2.6	7.4
O=c1cc(-c2ccc(O)c(O)c2)oc2cc(O)cc(O)c12	36.0*	24.8	10.7	31.4*
Cc1c(S(=O)(=O)N2CCCCC2)cc(C(=O)NCc2ccccc2)n1C	1.0	-0.3	-1.1	-150.6
CCNc1cc(N2CCCC(CCC(=O)NC(C)c3ccccc3)C2)ncn1 (configuration not stated)	-12.0	-7.6	-3.9	-271.2
CCc1ccc(C2c3c(-c4cc(C)cc(C)c4O)n[nH]c3C(=O)N2Cc2cccnc2)cc1 (configuration not stated)	15.3	8.0	2.9	74.1*
CCc1nc2c3cnn(-c4ccc(C)c(C)c4)c3ncn2n1	1.0	-3.1	-2.6	-2.3
SMILES	USP10 inh	UCHL1 block	USP7 block	USP8 inh
Oc1ccc2ccccc2c1CN1CCN(c2ncccn2)CC1	0.2	1.7	3.5	-0.1
Cc1ccc2c(c1)[nH]c(=O)c1nc(C(=O)Nc3ccccc3C)nn12	-3.7	-5.1	-2.3	-10.6
CCN(CC)S(=O)(=O)c1ccc(/C(=C\Nc2ccc(Cl)cc2)c2ncc(C(F)(F)F)cc2Cl)s1	3.3	7.3	12.8	35.9*
COc1c(O)cc(CC(=O)O)c(C(C)=O)c1O	14.4	50.0*	-28.5	20.9
CCC(C)N1CNc2c(c(=O)[nH]c(=O)n2Cc2ccco2)C1 (configuration not stated)	30.5*	29.3	11.9	7.8
CN(C)C(=O)[C@H]1CCS(=O)(=O)[C@@H]2CN(Cc3ccc(F)cc3)C[C@H]12	-2.6	-2.3	0.5	-86.7
COc1ccc(CC2(NC(=O)c3ccccc3)N=C3C=CC=CN3C2=O)cc1OC (configuration not stated)	-0.3	-2.6	1.5	-53.5
CCOC(=O)c1ccc(NC(=O)Cn2c(=O)n(-c3ccc(CC(=O)NCc4ccco4)cc3)c(=O)c3ccccc32)cc1	33.3*	-0.4	8.8	58.3*
Cc1cccnc1C(=O)N[C@@H]1C[C@@H](Oc2cccc(F)c2)[C@H](O)[C@H]1O	1.3	-0.9	2.2	-0.2
C1=CCC(CN(CCCn2ccnc2)Cc2cnc[nH]2)CC1 (configuration not stated)	0.0	-2.3	-1.4	32.4*
O=C(CSc1ccc2nnc(-c3cccc(F)c3)n2n1)N1CCCCC1	-0.6	2.4	2.3	-95.9
O=C(Nc1cc(F)c2nc(N3CCCC3)ccc2c1)c1ccco1	-4.6	6.7	-15.7	70.2*
CCOc1ccccc1NC(=O)N1CCCN(c2ncccc2C#N)CC1	-0.6	2.0	3.0	4.1
O=C(C1CC1)N1CCN(c2nc3ccc(Br)cc3s2)CC1	0.1	-0.2	-44.3	-174.1
Cc1nnc(NC(=O)C2CCN(S(=O)(=O)c3ccc4c(c3)CCC4)CC2)o1	1.2	2.5	2.0	-91.6
CN(C)c1ccc(CN2CCOC[C@H]2c2ncc(-c3cccnc3)[nH]2)cc1	-1.4	8.7	-35.4	33.3*
O=C(c1c(NS(=O)(=O)c2ccc3c(c2)OCCO3)sc2c1CCCC2)N1CCOCC1	-2.4	-39.4	-42.8	-11.3
COc1ccc(OCC(=O)Nc2ccc3c(c2)NC(=O)C(C)O3)cc1 (configuration not stated)	0.0	0.5	1.7	-11.8
COC1=CC(=O)c2c(O)c3c(c(C)c2C1=O)C[C@@]1(O)[C@H](O[C@H]2CC[C@H](O[C@H]4C[C@@](C)(O)[C@H](OC(=O)c5c(C)ccc(C)c5O)[C@H](C)O4)[C@@H](C)O2)C(=O)C(C(C)=O)=C(O)[C@@]1(O)C3=O	-5.9	57.5*	55.3*	-89.7
Cc1ncc(-c2ccccn2)c(-c2ccc(CNC(=O)Cc3sc(C)nc3C)cc2)n1	0.3	1.8	4.8	36.4*
COc1cc2c(c(OCC(=O)Nc3ccc4c(c3)OCCO4)c1)C(=O)O[C@@H](C)CCCC(=O)CCCCC2	31.7*	0.9	3.2	68.3*
Cc1nn2c(S(=O)(=O)NC3CCCC3)c(C(C)C)nc2s1	-6.0	-2.1	-6.6	6.4
Nc1nn(-c2ccccc2)cc1-c1cccs1	-7.1	-3.7	-13.8	35.9*
Cn1c(NC(=O)c2ccco2)c(-c2cccs2)c(=O)c2ccccc21	-6.0	14.4	-59.0	34.1*
CCCCCC(O)/C=C/C(O)C(O)CCCCCCCC(=O)O (configuration not stated)	-2.7	-4.1	-3.5	-3.0

Source: PubChem BioAssay
